Source: PubChem
ELG1 DNA repair: qHTS screen for small molecules that inhibit ELG1-dependent DNA repair in human embryonic kidney (HEK293T) cells expressing luciferase-tagged ELG1. HEK293T ELG1-luciferase reporter, luminescence, 16 h; DNA damage induced by 5-fluorouridine. Potency, µM (titrated, usually from 46.1 µM), without a hit: at the highest dose activity change, negative = inhibition, actives largely listed as inhibitors. 330,000 tested, 2.3% active. AID 504467, 2011; also: % is scaled to controls: 0 for no effect and ±100 for the full control effect; nearly all actives have a fitted effect of over 55% in size
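HEK293T cells expressing luciferase-tagged ELG1 (2,000/well) received 5-Fluorouridine plus compound or DMSO for 16 hr at 37 °C. Luciferase was read by ONE-Glo luminescence after 30 min at room temperature.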
KB-V1 MDR tox: qHTS assay for MDR1-selective chemotherapeutics: Primary screen using the drug-selected MDR subline cells KB-V1; KB-V1 MDR cells viability, CellTiter-Glo, 72 h; Potency, µM (titrated, usually from 46.1 µM), usual class: cytotoxic; 400,000 tested, 3.4% active; also: % is scaled to controls: 0 for no effect and ±100 for the full control effect; nearly all actives have a fitted effect of over 60% in size
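Following 72 h at 37 degrees C with compound, KB-V1 cell viability was read by CellTiter-Glo luminescence, medium being phenol-red-free DMEM plus 10% FBS; concentration-response parameters came from normalized, curve-fitted qHTS data.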
SW480 rerep: A quantitative high throughput screen for small molecules that induce DNA re-replication in SW480 colon adenocarcinoma cells | 340,000 tested, 1.8% active | AID 624297, 2012 | SW480 DNA re-replication, Hoechst DNA content imaging, 48 h | Potency, µM (series often up to 46.1 µM), without a hit: top-dose re-replication activation, usual class: activators; also: % of control where 0% means no effect; nearly all actives have a fitted effect of over 55% in size
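Cells (250 per well) received 23 nL compound or DMSO by pin tool and were kept 48 hr at 37 C, 5% CO2. Nuclei were then stained with Hoechst for 40 min and scanned for DNA content.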
MCF10A rerep: A quantitative high throughput screen for small molecules that induce DNA re-replication in MCF 10a normal breast cells | AID 624296, 2012 | Potency, µM (doses to about 46.1 µM), without a hit: at the highest dose activity, positive = re-replication, actives largely listed as activators | MCF 10A DNA re-replication, Hoechst nuclear intensity, 48 h | 350,000 tested, 2.9% active; also: % of control where 0% means no effect; nearly all actives have a fitted effect of over 50% in size
KB-3-1 tox: qHTS assay for MDR1-selective chemotherapeutics: Primary screen using the parental adenocarcinoma cell KB-3-1; 400,000 tested, 1.4% active; Potency, µM (doses to about 46.1 µM), most hits filed as cytotoxic; KB-3-1 viability, CellTiter-Glo ATP luminescence, 72 h; also: % is scaled to controls: 0 for no effect and ±100 for the full control effect; nearly all actives have a fitted effect of over 60% in size
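Here the drug-naive KB-3-1 line serves as comparator for MDR sub-line selectivity; cells received compound titrations, 72 h at 37 °C, then CellTiter-Glo readout.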
The depositor's hits bear a star; i = inactive; ? = inconclusive; . = no result given; ! = a repeat was not active. A selection: hits, their analogues and other compounds. The true share with any hit is near 8.2%. Calls follow the shape of the dose curve; as a rule, active = well fitted curve in the direction sought with a large enough effect; inconclusive = small, poorly fitted or top-dose-only effect, or another doubt; inactive = no such curve, though single readings can be large; an effect the other way counts as inactive or inconclusive. Potency is read from the fitted curve at half-maximal effect.

SMILES	ELG1 DNA repair	KB-V1 MDR tox	SW480 rerep	MCF10A rerep	KB-3-1 tox
CC(C)(C)OC(=O)NCCCCCNC(=O)c1[nH]cnc1C(=O)Nc1ccc(Cl)cc1	21µM*	i	4%	26%	?
COc1ccc(C(=O)N/N=C\c2ccc(OC)c(COc3ccccc3Br)c2)c(OC)c1	8.2µM*	16µM*	135%	-28%	?
O=S1(=O)N[C@H](Cc2ccccc2)COc2cccc(N3CCN(Cc4ccccc4F)CC3)c21	.	i	.	.	i
COc1ccc(Nc2oc(COc3ccc(Cl)cc3)nc2C#N)cc1	?	i	2%	?	i
CCOc1ccc(C(=O)Nc2cc(-c3nc4ccccc4[nH]3)ccc2Cl)cc1[N+](=O)[O-]	?	?	?	?	i
CCc1ccc(NC(=O)C(=O)c2ccccc2NC(C)=O)cc1	?	23µM*	12%	?	i
CCCN1C/C(=C/c2cccc([N+](=O)[O-])c2)C(=O)/C(=C/c2cccc([N+](=O)[O-])c2)C1	-24%	?	1.6µM*	0.92µM*	?
COc1cc(CNC(=O)c2ccc3nc(Cc4ccccc4)oc3c2)cc(OC)c1OC	.	i	.	.	26µM*
CC(C)[C@H](NS(=O)(=O)c1ccc(Cl)cc1)C(=O)OCC(=O)c1c(N)n(C)c(=O)n(C)c1=O	?	i	-27%	-5%	i
COc1ccc(NC(=O)C2Cc3c(-c4ccc(NC(C)=O)cc4)ccnc3O2)cn1 (stereo unspecified)	.	?	.	.	10µM*
O=C(NNc1ccccn1)C(=O)NNS(=O)(=O)c1ccc(F)cc1	21µM*	?	?	?	i
COc1ccc(S(=O)(=O)N(Cc2ccccc2)c2ccccc2C(=O)N2CCOCC2)cc1	?	13µM*	?	?	?
COCc1c(C(=O)OCC(=O)c2c(N)n(CC(C)C)c(=O)n(C)c2=O)oc2ccccc12	?	i	1%	?	?
O=S1(=O)Nc2c(ccc3cccnc23)-c2ccccc21	?	?	-2%	-6%	18µM*
COc1cc(O)c(C(CC(=O)N2CCC(Cc3ccccc3)CC2)c2ccc(OC)c(OC)c2)c(OC)c1 (stereo unspecified)	.	?	.	.	i
COc1cc(/C=N/Nc2ccc(C(F)(F)F)cn2)ccc1O	?	i	19%	3%	i
Fc1c(CSC(=S)N2CCOCC2)cccc1CSC(=S)N1CCOCC1	23µM*	?	-12%	12%	?
COc1ccccc1[C@H]1C(c2ccccc2)=NN(c2ccccc2)[C@@H]1CO	4%	i	13µM*	1.8µM*	i
CN1CCN(c2ccc3sc(-n4ccc5ccccc54)nc3c2)CC1	.	i	.	.	i
Nc1nc2ccc(-c3nc4ccccc4o3)cc2s1	?	1µM*	1%	?	5.8µM*
Cn1c(C=O)c(C#Cc2ccccc2)c2ccccc21	-4%	i	?	8.2µM*	?
CC(C)=CCOc1c2ccoc2c(OCC=C(C)C)c2oc(=O)ccc12	23µM*	i	6%	?	i
CCOc1cc(NC(=O)CCl)c(OCC)cc1NC(=O)CCl	?	?	3.3µM*	6.5µM*	21µM*
O=[N+]([O-])c1ccc(N=Nc2ccc(O)cc2O)cc1	-27%	i	?	?	?
CC(C)(C)OC(=O)NCCc1onc(-c2cccc([N+](=O)[O-])c2)c1C(=O)O	.	?	.	.	i
SMILES	ELG1 DNA repair	KB-V1 MDR tox	SW480 rerep	MCF10A rerep	KB-3-1 tox
CCOc1ccc(NC2=CC(=O)C(=O)c3ccccc32)cc1	.	4.1µM*	13µM*	?	6.5µM*
Cc1ccc(NS(=O)(=O)c2ccc3c(c2)N(C)C(=O)CO3)cc1C	.	i	.	.	i
O=C1CC(N(Cc2cccs2)C(=O)Nc2ccccc2)C(=O)N1c1ccc(Cl)cc1 (stereo unspecified)	-15%	18µM*	?	16%	i
CCOC(=O)c1c(/N=C/N(C)C)sc(/C=N/Nc2ccccc2)c1-c1ccccc1Cl	21µM*	i	18µM*	15µM*	i
CCc1nc2c(OCc3cccc(OC)c3)cccn2c1N(C)C(=O)c1ccccc1F	.	i	.	.	i
O=C(Nc1nc2ccc(F)cc2s1)c1ccccn1	?	i	5.2µM*	18µM*	?
Cc1cccc(C)c1NC(=O)COC(=O)c1ccccc1Nc1ccccc1	-7%	i	0%	14%	i
CCc1nc2ccc(C(=O)NCC3CCCCC3)cn2c1N(C)Cc1nccs1	.	i	.	.	i
CCOc1ccc(NC(=O)Cn2c(=O)n(Cc3ccco3)c(=O)c3ccc(C(=O)NC4CCCC4)cc32)cc1	.	?	.	.	i
COc1ccc(CCC(=O)NNC(=O)c2ccc(OC)cc2)cc1	12%	i	8%	3%	?
O=C(Cc1n[nH]c(=O)c2ccccc12)OCC(=O)c1ccc(F)cc1	-4%	i	0%	4%	i
Cc1cc(C)nc(NS(=O)(=O)c2ccc(NC(=O)c3cccs3)cc2)n1	-16%	i	1%	12%	i
CN(C)c1nc2c(N)ncnc2n1C1OC(CO)C(O)C1O (stereo unspecified)	.	i	0%	0%	i
Cc1cc(-c2nnc3n2N=C(c2ccc(-c4ccccc4)cc2)CS3)n[nH]1	?	i	3%	?	?
Cc1nc2ccccc2cc1OCc1ccccc1	29%	?	1%	11%	?
COc1ccc(N2CCN(C(=O)c3[nH]c(C(F)(F)F)nc3-c3ccccc3)CC2)cc1	.	i	.	.	i
O=C(NC(=S)Nc1ccccc1Br)c1ccco1	?	i	-5%	-19%	i
CCN(CC)CCNC(=O)Cn1nc(C)c2c(C)n(-c3ccccc3)nc2c1=O	.	i	.	.	i
Cc1onc(-c2ccccc2Cl)c1C(=O)N1CCN(c2nc3ccccc3s2)CC1	13µM*	i	-11%	11%	?
